Measurements: PubChem BioAssay AID602396 (The Scripps Research Institute Molecular Screening Center, 2012)
Hit rate of the full screen: of about 360,000 compounds, about 460 (0.13%) were called active. Only a selection was taken, and actives are over-represented in it overall. Unmarked numbers belong to inactive results.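 The calls were made as follows: active = inhibition above the mean inhibition of all tested compounds plus 3 SD (cut at about 73% in these data); inactive = the rest.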

These molecules were tested against Nuclear receptor subfamily 5 group A member 2 (Homo sapiens) (UniProt O00482) (assay: LRH-1 (NR5A2) inverse agonists, primary screen, cell-based, luminescence, HEK293T, StAR-luciferase reporter (AID 602396;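 also: 0% = DMSO wells and 100% = reporter-only cells lacking LRH-1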)). Conditions: LRH-1 transfected, 24 h, at 3.6 µM, stronger effect = higher value.
Nuclear receptor subfamily 5 group A member 2 (Homo sapiens), sequence (O00482 whole entry, looked up): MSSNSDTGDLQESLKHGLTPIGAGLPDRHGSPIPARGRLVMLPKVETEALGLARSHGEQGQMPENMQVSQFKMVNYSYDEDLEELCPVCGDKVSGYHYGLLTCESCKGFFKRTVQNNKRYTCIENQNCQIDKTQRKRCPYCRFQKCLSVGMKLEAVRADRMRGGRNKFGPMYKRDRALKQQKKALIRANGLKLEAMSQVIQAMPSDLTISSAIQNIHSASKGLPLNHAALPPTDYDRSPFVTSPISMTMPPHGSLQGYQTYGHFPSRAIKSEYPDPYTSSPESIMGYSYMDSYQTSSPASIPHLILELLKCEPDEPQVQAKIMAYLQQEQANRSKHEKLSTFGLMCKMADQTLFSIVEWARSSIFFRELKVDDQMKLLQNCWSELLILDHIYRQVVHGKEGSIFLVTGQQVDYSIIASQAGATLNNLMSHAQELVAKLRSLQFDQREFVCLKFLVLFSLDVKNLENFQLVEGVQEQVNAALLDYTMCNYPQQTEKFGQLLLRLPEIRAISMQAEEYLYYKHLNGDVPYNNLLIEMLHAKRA

**Q.** With `CCC(C)(O)C(=O)OC1C(=O)OC2CC3C(C)=CC(=O)C(O)C3(C)C3C4(O)OCC23C1C(C)C4O` (stereo not given) as the molecule, how does the inhibition read?
**A.** The inhibition was 98.4% (active).

**Q.** `CC1CCCN1CCC(C(N)=O)(c1ccccc1)c1ccccc1` (stereo not given) was tested. Which inhibition did it give?
**A.** Its inhibition is -19.5%.

**Q.** How did the inhibition turn out when `CN(C)C(=O)Oc1ccc(NC(=O)N2CCOCC2)cc1` was run?
**A.** Its inhibition is 10.7%.

**Q.** `CC(=O)OC1C2(CC3N4C(=O)C5(CO)SSC4(CC31O)C(=O)N5C)OC(C)C(C)(C)C2=O` (stereo not given) was tested. Which inhibition did it give?
**A.** Its inhibition is 97.6% (active).

**Q.** With `CC(=O)N1CN2CN(C(C)=O)CC(C(=O)c3ccc(Br)cc3)(C2)C1` as the molecule, how does the inhibition read?
**A.** Its inhibition is -11.4%.

**Q.** `O=[N+]([O-])c1ccc(C2C3C(c4ccccc4)=NC4(CCCCC4)N32)cc1` (stereo not given) was tested. Which inhibition did it give?
**A.** Its inhibition is 22.7%.

**Q.** For `CCOC(=O)C(O)(c1ccc(NC(=O)c2ccco2)c(OC)c1)C(F)(F)F` (stereo not given), which inhibition is on record?
**A.** Its inhibition is 15%.

**Q.** `Cc1ccc2c(c1)C1CN(C)CCC1N2C(=O)Cn1nnc(-c2ccccc2F)n1` (stereo not given) was tested. Which inhibition did it give?
**A.** Its inhibition is -20.9%.

**Q.** For `CCOc1ccc(-c2cc(C)[n+](CCN(CC)CC)c(-c3ccc(OCC)cc3)c2)cc1`, which inhibition is on record?
**A.** The inhibition was 86.7% (active).

**Q.** How did the inhibition turn out when `CCN(N=Nc1nonc1OC)c1nonc1OC` was run?
**A.** The inhibition was 3.32%.

**Q.** How did the inhibition turn out when `Cc1cc(OCc2cc(C(=O)O)oc2C)c2c3c(c(=O)oc2c1)CCCC3` was run?
**A.** Its inhibition is 15.5%.

**Q.** How did the inhibition turn out when `CN(C)C(=O)NC(O)C(Cl)(Cl)Cl` (stereo not given) was run?
**A.** The inhibition was -10.3%.

**Q.** Which inhibition does the source give for `CN(C)CC1CCCCC1=O` (stereo not given) here?
**A.** Its inhibition is 15.8%.

**Q.** `COC(=O)C1=C(c2ccccc2)C[C@@H]2CC[C@H]1N2C(=O)N1CCCCC1` was tested. Which inhibition did it give?
**A.** Its inhibition is 8.33%.

**Q.** `COC(=O)C1=C(c2ccc(F)cc2F)C[C@@H]2CC[C@H]1N2C(=O)NC1CC1` was tested. Which inhibition did it give?
**A.** The inhibition was 20.8%.

**Q.** How did the inhibition turn out when `CCOC(=O)CNC(=O)N1Cc2cc(N3CCCCC3)ccc2-n2nncc2C1` was run?
**A.** The inhibition was 6.84%.

**Q.** How did the inhibition turn out when `Cc1ccc(-c2nc3ccccc3c(=O)n2-c2ccc(Br)cn2)cc1` was run?
**A.** Its inhibition is -1.48%.

**Q.** With `CCCCCCCCCCCCn1ccc(=N)cc1` as the molecule, how does the inhibition read?
**A.** The inhibition was 84.1% (active).

**Q.** For `C[C@]12CC[C@H](O)C[C@H]1CC[C@@H]1C2CC[C@]2(C)[C@@H](C3=CC(=O)OC3)[C@@H](O)C[C@]12O` (stereo not given in full), which inhibition is on record?
**A.** The inhibition was 88.6% (active).

**Q.** How did the inhibition turn out when `CCC(C)n1c(O)c(/C=N/Nc2nc3c(c(=O)n(C)c(=O)n3C)n2C)c(=O)[nH]c1=S` (stereo not given) was run?
**A.** The inhibition was -7.02%.

**Q.** How did the inhibition turn out when `NCCc1ccc(S(=O)(=O)F)cc1` was run?
**A.** The inhibition was 12.1%.

**Q.** Which inhibition does the source give for `CCOP(=S)(OCC)SCOC(=O)NCC(=O)OC` here?
**A.** The inhibition was -13.1%.

**Q.** `CC(C)n1c(=O)c(C=Nc2ccc(Br)cc2)c(O)n(Cc2ccco2)c1=O` was tested. Which inhibition did it give?
**A.** Its inhibition is 5.59%.

**Q.** `CC1=CC(=Cc2sc3ccccc3[n+]2C)C=C(C)O1` was tested. Which inhibition did it give?
**A.** Its inhibition is 80.7% (active).

**Q.** How did the inhibition turn out when `CCNc1nc2[nH]c(=O)c3c(c2s1)OC(N)=C(C#N)C3c1cccs1` (stereo not given) was run?
**A.** The inhibition was -2.41%.

**Q.** How did the inhibition turn out when `COc1ccc(C(=O)CC2C(=O)N(C)C(=O)N(C)C2=O)cc1` was run?
**A.** Its inhibition is -5.13%.

**Q.** How did the inhibition turn out when `CN(C)c1ccc(/C=C2\CC3C4CC=C5CC(O)CCC5(C)C4CCC3(C)C2=O)cc1` (stereo not given) was run?
**A.** Its inhibition is 10.7%.

**Q.** How did the inhibition turn out when `COCCNC(=O)CN1C2CCC1CC(O)(c1cccnc1)C2` (stereo not given) was run?
**A.** Its inhibition is 17.3%.

**Q.** Which inhibition does the source give for `O=C1C2(Cl)C3(Cl)C4(Cl)C(Cl)(Cl)C5(Cl)C3(Cl)C1(Cl)C5(Cl)C24Cl` (stereo not given) here?
**A.** Its inhibition is 0.27%.

**Q.** For `COC1C(O)C(C)OC(OC2CCC3(C=O)C(CCC4C3CCC3(C)C(C5=CC(=O)OC5)CCC43O)C2)C1O` (stereo not given), which inhibition is on record?
**A.** Its inhibition is 104% (active).

**Q.** Which inhibition does the source give for `COc1ccc(NC(=O)N2Cc3ccccc3-n3nncc3C2)cc1` here?
**A.** Its inhibition is -12.7%.

**Q.** How did the inhibition turn out when `COc1ccc(-c2nn(CCC#N)cc2C(=O)Nc2ccc(C(C)=O)cc2)cc1` was run?
**A.** The inhibition was 17.1%.

**Q.** How did the inhibition turn out when `NCC(O)c1ccc(O)cc1` (stereo not given) was run?
**A.** Its inhibition is -5.8%.

**Q.** How did the inhibition turn out when `Clc1cccc(Cl)c1Cl` was run?
**A.** The inhibition was 2.81%.

**Q.** With `COc1ccccc1N=C1SCCCN1C` as the molecule, how does the inhibition read?
**A.** The inhibition was 11.8%.
